High-throughput results deposited in PubChem by National Center for Advancing Translational Sciences (NCATS).
Only some compounds are listed: those with a hit (about 19% of all), similar ones and a draw of the others.
HT1080-NT tox: kills 2HG-producing HT-1080-NT fibrosarcoma cells; AID 686970; Potency, µM (top dose mostly 46.1 µM), most hits filed as cytotoxic; HT-1080-NT fibrosarcoma viability, CellTiter-Glo ATP luminescence, 48 h; 360,000 tested, 1.6% active;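 note: NT is the 2HG producing partner of a matched IDH1 knockdown line; nearly all actives have a fitted effect of over 55% in size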
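Compounds were tested in concentration-response format on HT-1080-NT cells for 48 hours at 37 degrees C. Cell viability came from CellTiter-Glo luminescence; curves were classified by r2, response magnitude and activity.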
DT40 TDP1 no CPT: qHTS for Inhibitors of human tyrosyl-DNA phosphodiesterase 1 (TDP1): qHTS in cells in absence of CPT | DT40 Tdp1-/- hTDP1 cells, no CPT, ATP luminescence, 48 h | Potency, µM (top dose mostly 46.2 µM), actives largely listed as inhibitors | 420,000 tested, 15% active; note: nearly all actives have a fitted effect of over 55% in size
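A cellular qHTS used chicken DT40 cells lacking endogenous Tdp1 but carrying stably transfected human TDP1. Compounds were applied without camptothecin, and cell growth kinetics were judged by ATP-dependent luminescence after ≥48 hr.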
IL1B secr inh: inhibitors of inflammasome signaling (IL-1 beta secretion); THP-1 LPS/ATP IL-1B secretion, AlphaLISA, 16 h; active compounds read low; 360,000 tested, 4.7% active; AID 743279; activity change, % at 57.5 µM; in the data active = activity change below about -50%; inconclusive = mostly about -30% to -49%
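THP-1 cells pretreated 1 hr with compounds (up to 57.5 uM final), then stimulated with LPS (250 ng/mL final) plus ATP (1.25 mM final); secreted IL-1B measured by AlphaLISA after 16 hr, decreased signal indicating inhibition.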
TDP1 cell CPT: growth inhibition of DT40 Tdp1-/-;hTDP1 cells with camptothecin (screen for TDP1 inhibitors); chicken DT40 Tdp1-/-;hTDP1 cells + 20 nM CPT, ATP luminescence, 48 h; Potency, µM (doses to about 46.2 µM), hits mostly inhibitors; 420,000 tested, 12% active; AID 686979; note: nearly all actives have a fitted effect of over 55% in size
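Chicken DT40 Tdp1-/- cells complemented with human TDP1, 400 cells/well, exposed to compounds plus 20 nM camptothecin for at least 48 h at 37 C; viability read as ATP content by CellTiter-Glo luminescence.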
HT1080 IDH1KD tx: HT-1080 IDH1 knockdown cell toxicity (counter line); HT-1080 IDH1 knockdown viability, ATP luminescence, 48 h; Potency, µM (titrated, usually from 46.1 µM), hits mostly cytotoxic; 360,000 tested, 2% active; AID 686971
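Luminescent ATP read-out (CellTiter-Glo, 10 min at room temperature) after 48 h compound exposure at 37 °C gave viability of IDH1-knockdown HT-1080 cells. Activity was normalised to DMSO and cell-free wells, then fitted as concentration-response curves.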
Numbers stand for hits; n = inactive; u = inconclusive; x = not tested or not shown; ! = not confirmed by another sample; [ ] = remark or other dose. Unless noted, calls come from the whole dose curve; as a rule, active = well fitted curve in the direction sought with a large enough effect; inconclusive = small, poorly fitted or top-dose-only effect, or another doubt; inactive = no such curve, though single readings can be large; an effect the other way counts as inactive or inconclusive.

SMILES	HT1080-NT tox	DT40 TDP1 no CPT	IL1B secr inh	TDP1 cell CPT	HT1080 IDH1KD tx
OCC[C@H]1C[C@@H](O)[C@H](O)[C@@]2(CCCO2)O1	n	n	n	n	n
CCOC(=O)CSc1nc2cc(S(=O)(=O)N3CCOCC3)ccc2n1CC	n	n	-90	n	n
O=C(CSc1ncnc2sc3c(c12)CCC3)NCC1CCCO1 (stereo unspecified)	n	n	n	n	n
Cc1ccc(NC(=O)Nc2cccs2)nc1	n	n	n	n	n
CSc1ccc(CNc2ccc(Cl)cc2)cc1	n	n	-73	n	n[9.24 µM]
Cc1ccc(S(=O)(=O)N2CCN(c3nc(-c4cncs4)nc4ccccc34)CC2)cc1	n	7.1µM	x	10µM	n
Cc1ccc(-c2nc(CN(C)Cc3cccc4cnccc34)c(C)o2)s1	n	20.6µM	n	u	n
Cc1cc(C)c(CN2CCN(CCCn3cnc(C(=O)Nc4ccc(C)c(C)c4)n3)CC2)c(C)c1	u	14.6µM	u	u	u
CCCCNc1ncnc2c1cnn2-c1ccc(Cl)cc1	12µM	4.6µM	n	3.7µM	9.2µM
O=C(COC(=O)c1cc(=O)c2ccccc2o1)NCc1ccc(Cl)cc1	n	n	n	n	n
O=C(NC1CCCC1)c1ccc(CSc2nc3cccnc3n2Cc2ccccc2F)cc1	x	21µM	x	u	x
Cc1ccc(S(=O)(=O)N(C)Cc2ccc(C(=O)NN=C(CC(C)C)CC(C)C)cc2)cc1	n	23µM	n	u	n
COc1ccc(CN2C(=O)C(CC(=O)NCC3CCCCC3)CC(C(=O)N(C)C)=C2C)cc1 (stereo unspecified)	n	u	n	u	n
CC1CC(CC(=O)Nc2nc(-c3ccccc3)cs2)C(=O)O1 (stereo unspecified)	n	u	n	n	n
CNC(=O)c1ccc(-c2sc3nc(N4CCOCC4)c4c(c3c2N)CCCC4)o1	n	15µM	n	21µM	n
CCC1=NN(C(=O)C(=O)NCCc2ccccc2)C(O)(C(F)(F)F)C1 (stereo unspecified)	u	n	n	n	17.8µM
COc1ccc(-c2nc3cnc(N4CCNCC4)nc3n(CCc3ccccc3)c2=O)cc1	x	21µM	x	u	x
CN(C(=O)c1ccc(NC(=O)Cc2cccc(NC(=O)C3CCCN(C(=O)C4CCCCC4)C3)c2)cc1)C1CCCC1 (stereo unspecified)	n	u	n	21µM	n
COc1cc(OC)c(-n2cc(-c3ccc(OC)c(OC)c3)[nH]c2=S)cc1Cl	n	n	u	n	n
COCC(=O)N[C@H]1CC[C@@H](CC(=O)NCc2ccccc2OC)O[C@@H]1CO	n	n	n	n	n
O=C(Cn1cnc2c(OCc3ccccc3)ncnc21)NCc1ccccc1	u	16µM	n	u	u
Cc1ccc(-c2nc3n(n2)Cc2ccccc2-3)cc1	u	u	n	u	u
CCN(C(=N)N=C(N)N)c1ccccc1	n	18.4µM	n	u	n
CCOc1ccccc1NC(=O)/C(C#N)=C/c1c(C)nn(-c2ccccc2)c1Cl	n	u	-51	u	n
COc1ccc(C)cc1NC(=O)C1CCN(S(=O)(=O)c2ccc3[nH]c4c(c3c2)CCCCC4)CC1	x	u	x	n	x
SMILES	HT1080-NT tox	DT40 TDP1 no CPT	IL1B secr inh	TDP1 cell CPT	HT1080 IDH1KD tx
Cc1ccc(NC(=O)CSc2nc3ccccc3n2CC(=O)N(C)C2CCCCC2)cc1C	x	18.4µM	x	u	x
CCOC(=O)c1nn(-c2ccc(F)cc2)c(=O)cc1OCC(=O)Nc1ccc(F)c(F)c1	n	n	n	n	n
OC(COc1ccc2cc(Br)ccc2c1)CN1CCCC1 (stereo unspecified)	n[9.24 µM]	23µM	n	u	13µM
NC(=O)c1cccc(-c2ccnc3c2CC(C(=O)NCCc2ccccc2)O3)c1 (stereo unspecified)	u	23µM	n	15µM	7.3µM
CCC1CN(C(=O)Nc2cccc3c2CCCC3)c2cc(Cl)ccc2O1 (stereo unspecified)	x	21µM	x	u	x
Oc1ccc(-c2n[nH]c(=S)n2-c2ccc3c(c2)OCCO3)c(O)c1	n	u	-94	u	u
CC(C)(C)NC(=O)C1C(c2ccc(C(F)(F)F)cc2)=Nc2ccccc2N1C(=O)c1cccc(C(F)(F)F)c1 (stereo unspecified)	n	u	n	u	n
Cc1cc(NC(=O)Nc2ccc3c(ccn3C)c2)sn1	u	u	-100	u	n
C(=C\c1ccccc1)/CN1CCN(C(CCc2ccccc2)c2nnnn2C2CCCC2)CC1 (stereo unspecified)	u	u	u	18µM	u
COc1cc(NC(=O)c2ccc(NC(=O)N3CCSc4ncccc43)cc2)cc(OC)c1	x	13µM	x	15µM	x
COc1ccc(CN2C(=O)C(CC(=O)NCc3cccc4ccccc34)CC(C(=O)N(C)C)=C2C)cc1 (stereo unspecified)	n	n	n	n	n
O=C1C=CC(c2ccccc2)(c2ccccc2)CC1	n	u	n	u	n
Cc1cc(Nc2cccc(C(F)(F)F)c2)nc2ccc(NC(=O)c3cncc(Br)c3)cc12	x	5.2µM	x	5.8µM	x
COc1cccc(-c2nnc(SCC(=O)Nc3cc(C)on3)n2C)c1	n	n	n	n	n
CCC1CCCCN1CCCNC(=O)c1cc2c(=O)[nH]c3ccccc3c2n1C (stereo unspecified)	n	n	n	n	n
CCOCCCNC(=O)c1ccc2c(c1)NC(=O)C(CS(=O)(=O)Cc1ccc(F)cc1Cl)N2 (stereo unspecified)	x	n	x	n	x
Cn1c(SCC(=O)Nc2ccccc2Oc2ccccc2)nnc1C1CC1	n[9.24 µM]	n	n	n	n
O=C(NCC1CC1)C1Cc2c(-c3ccc4c(c3)OCO4)ccnc2O1 (stereo unspecified)	n	18.4µM	n	u	n
N#Cc1ccccc1CN1C(=O)c2ccccc2S1(=O)=O	n	n	n	n	n
CCCNC(=O)C1(C)CCN(Cc2ccc(-c3ccccn3)cc2)C1 (stereo unspecified)	n	u	n	u	n
COc1ccc(CN2CCN(C(=O)Cn3nc(C)n4cccc4c3=O)CC2)c(OC)c1OC	n	n	n	n	n
CC(=O)c1ccc(N2CCN(C(=O)c3cc4cc5cc(C)ccc5nc4s3)CC2)cc1	x	n	x	n	x
CCC(C)[C@H](NC(=O)[C@H](Cc1ccccc1)n1c(=O)[nH]c2ccccc2c1=O)C(=O)N1CCC[C@@H]1C(=O)O (stereo partly specified)	n	n	n	n	n
Cc1noc(C)c1CSCC(=O)Nc1nc(-c2ccc(F)c(F)c2)cs1	u	8.2µM	-80.5	23.1µM	n
